Test [1] has as its target Myc proto-oncogene protein (Homo sapiens) (UniProt P01106). The test is described as follows: ATG_Myc_CIS: Attagene CIS-FACTORIAL HepG2 Assay for human Myelocytomatosis (Myc) Proto-Oncogene Transcription Factor (AID 2282990). Particulars: HepG2, Attagene cis-reporter transcription factor activity; actives raise or lower the signal. The gist of the method:
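HepG2, transient MRTU transfection (cis promoters, endogenous TFs); 24 h dosing; TriZol RNA → oligo(dT) RT → PCR → 6-FAM primer extension → HpaI cut → CE. Bidirectional fit vs DMSO.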

Test [2] in a line: ATG_NF_kB_CIS: Attagene CIS-FACTORIAL HepG2 Assay for human Nuclear Factor Kappa B (NF-kB) (AID 2282991). Particulars: HepG2 Attagene cis-factorial NF-kB reporter mRNA; actives raise or lower the signal. The method, boiled down:
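HepG2 cells transfected with cis-promoter-driven reporter units, so endogenous transcription factor activity is measured. Reporter mRNA quantified 24 h after dosing by RT-PCR and capillary electrophoresis, with bidirectional fitting against DMSO.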

Test [3] in a line: ATG_NRF2_ARE_CIS: Attagene CIS-FACTORIAL HepG2 Assay for human Nuclear Factor Erythroid 2 Related Factor 2 (NFR2) response to Antioxidant Response Elements (ARE) (AID 2282992). Particulars: HepG2 Attagene ARE/NRF2 reporter, transcription factor activity; actives raise or lower the signal. The method, boiled down:
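Endogenous transcription factor activity read out as reporter transcript levels (RT-PCR plus capillary electrophoresis, fluorescence) in transiently transfected HepG2 cells. Measured at 24 h after dosing; gain or loss of signal fitted versus DMSO.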

A short description of test [4]: ATG_Oct_MLP_CIS: Attagene CIS-FACTORIAL HepG2 Assay for human Octamer-Binding Transcription Factor (Oct) (AID 2282993). Particulars: HepG2 Attagene cis-factorial Oct reporter, mRNA; actives raise or lower the signal. The gist of the method: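 Readout is reporter transcript level from RT-PCR with fluorescent primer extension and capillary electrophoresis, fitted in both directions against DMSO. Transfected HepG2 reporter units report endogenous factor activity after 24 h dosing.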

For test [5], the target named is Cellular tumor antigen p53 (Homo sapiens) (UniProt P04637). Put plainly: ATG_p53_CIS: Attagene CIS-FACTORIAL HepG2 Assay for human p53 Transcription Factor (AID 2282994). Particulars: HepG2 p53 cis-element reporter, Attagene mRNA; actives raise or lower the signal. The gist of the method: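 Endogenous p53 activity read in transiently transfected HepG2 from a cis-element-driven reporter transcript after 24 h exposure. RNA reverse-transcribed, PCR-amplified, fluorescently labelled and sized by capillary electrophoresis; gain or loss fitted against DMSO baseline.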
Cellular tumor antigen p53 (Homo sapiens), sequence (P04637 whole entry, looked up): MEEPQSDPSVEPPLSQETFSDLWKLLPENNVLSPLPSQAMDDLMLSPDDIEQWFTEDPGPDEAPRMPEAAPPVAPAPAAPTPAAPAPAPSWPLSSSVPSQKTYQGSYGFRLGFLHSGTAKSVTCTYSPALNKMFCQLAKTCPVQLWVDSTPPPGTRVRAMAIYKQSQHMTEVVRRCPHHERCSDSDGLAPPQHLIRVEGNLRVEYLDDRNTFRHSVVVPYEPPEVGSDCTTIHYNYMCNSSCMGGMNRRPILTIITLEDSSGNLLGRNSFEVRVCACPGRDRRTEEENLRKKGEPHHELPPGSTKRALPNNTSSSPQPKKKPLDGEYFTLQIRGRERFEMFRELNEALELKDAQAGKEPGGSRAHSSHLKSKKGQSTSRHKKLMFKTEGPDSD

Test [6] addresses human Peroxisome Proliferator-activated Receptor alpha (PPARa), PPARA (gene 5465) (UniProt Q07869). The test is described as follows: ATG_PPARa_TRANS: Attagene TRANS-FACTORIAL HepG2 Assay for human Peroxisome Proliferator-activated Receptor alpha (PPARa) (AID 2283001; active = hit-call score of the fitted dose curve at least 0.9, where 1 is the maximum). The gist of the method:
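Transfected HepG2 cells treated with test chemical for 24 h. RNA isolated, reverse-transcribed with oligo(dT), PCR-amplified, FAM-labelled and HpaI-digested. Fragments sized by capillary electrophoresis; gain-of-signal fit relative to DMSO.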

For test [7], the target named is human Retinoic Acid Receptor beta (RARb), RARB (gene 5915) (UniProt P10826). The test is described as follows: ATG_RARb_TRANS: Attagene TRANS-FACTORIAL HepG2 Assay for human Retinoic Acid Receptor beta (AID 2283004; active = hit-call score of the fitted dose curve at least 0.9, where 1 is the maximum). The gist of the method: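 HepG2 cells transiently transfected with multiplexed GAL4-UAS reporter units expressing chimeric NR–Gal4 fusions; 24 h compound exposure. Reporter mRNA quantified by RT-PCR, 6-FAM labelling, HpaI digestion and capillary electrophoresis; gain-of-signal fitted against DMSO baseline.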
human Retinoic Acid Receptor beta (RARb), RARB (gene 5915), sequence (P10826 whole entry, looked up, the tested form may be a part): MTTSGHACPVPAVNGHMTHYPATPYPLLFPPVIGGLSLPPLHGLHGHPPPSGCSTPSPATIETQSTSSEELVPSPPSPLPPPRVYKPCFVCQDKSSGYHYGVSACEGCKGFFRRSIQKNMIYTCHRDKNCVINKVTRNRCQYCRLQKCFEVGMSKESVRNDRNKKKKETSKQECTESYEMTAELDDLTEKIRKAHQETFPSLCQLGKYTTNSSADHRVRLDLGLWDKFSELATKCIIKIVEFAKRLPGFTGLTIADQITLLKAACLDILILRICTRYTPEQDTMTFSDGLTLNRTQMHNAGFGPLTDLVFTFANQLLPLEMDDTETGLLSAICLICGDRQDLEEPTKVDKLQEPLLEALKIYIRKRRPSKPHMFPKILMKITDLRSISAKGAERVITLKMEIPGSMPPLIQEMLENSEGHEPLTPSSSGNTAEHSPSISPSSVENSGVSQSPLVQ

Test [8] has as its target Retinoic acid receptor alpha (Homo sapiens) (UniProt P10276). Put plainly: ATG_RARa_TRANS: Attagene TRANS-FACTORIAL HepG2 Assay for human Retinoic Acid Receptor alpha (RARa) (AID 2283005; active = hit-call score of the fitted dose curve at least 0.9, where 1 is the maximum). The gist of the method: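 Reporter transcripts, measured by RT-PCR with fluorescent labeling and capillary electrophoresis after 24 h dosing, reflect activity of an exogenous human RARa–GAL4 fusion in transiently transfected HepG2. Fitted for increase relative to DMSO.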

The target of test [9] is Nuclear receptor subfamily 1 group I member 2 (Homo sapiens) (UniProt O75469). Put plainly: ATG_PXR_TRANS: Attagene TRANS-FACTORIAL HepG2 Assay for human Pregnane X Receptor (PXR) (AID 2283008; active = hit-call score of the fitted dose curve at least 0.9, where 1 is the maximum). The method, boiled down: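 Transactivation by exogenous PXR–GAL4 fusion measured as reporter transcript induction after 24 h compound treatment of transfected human HepG2 cells. Read-out via RT-PCR and capillary electrophoresis of labelled fragments, fitted upward relative to DMSO.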
Nuclear receptor subfamily 1 group I member 2 (Homo sapiens), sequence (O75469 whole entry, looked up, the tested form may be a part): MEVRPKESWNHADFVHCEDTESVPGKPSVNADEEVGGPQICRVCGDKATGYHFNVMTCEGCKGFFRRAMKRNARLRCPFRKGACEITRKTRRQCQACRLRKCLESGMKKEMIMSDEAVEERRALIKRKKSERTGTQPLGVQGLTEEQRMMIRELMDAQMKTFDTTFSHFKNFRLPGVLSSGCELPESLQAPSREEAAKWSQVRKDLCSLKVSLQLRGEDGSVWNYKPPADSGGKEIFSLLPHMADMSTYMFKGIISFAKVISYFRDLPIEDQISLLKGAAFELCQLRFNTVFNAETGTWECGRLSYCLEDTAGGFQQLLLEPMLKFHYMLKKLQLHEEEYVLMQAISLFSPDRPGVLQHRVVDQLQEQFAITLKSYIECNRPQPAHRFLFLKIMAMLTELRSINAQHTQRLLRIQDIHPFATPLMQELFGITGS

Test [10] addresses human Retinoic Acid Receptor gamma (RARg), RARG (gene 5916) (UniProt P13631). Put plainly: ATG_RARg_TRANS: Attagene TRANS-FACTORIAL HepG2 Assay for human Retinoic Acid Receptor gamma (RARg) (AID 2283009; active = hit-call score of the fitted dose curve at least 0.9, where 1 is the maximum). The method, boiled down: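 Readout: reporter transcript levels via RT-PCR, 6-FAM primer-extension labelling, HpaI digestion and capillary electrophoresis. Cells: HepG2 carrying transfected RARg-GAL4 chimera plus UAS reporter set. Dosing 24 h; DMSO negative control.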

Test [11] addresses human Peroxisome Proliferator-activated Receptor delta (PPARd), PPARD (gene 5467) (UniProt Q03181). Put plainly: ATG_PPARd_TRANS: Attagene TRANS-FACTORIAL HepG2 Assay for human Peroxisome Proliferator-activated Receptor delta (PPARd) (AID 2283002; active = hit-call score of the fitted dose curve at least 0.9, where 1 is the maximum). The method, boiled down:
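Transient HepG2 transfection (multiple GAL4-UAS RTUs, chimeric receptor-Gal4); 24 h dosing; total RNA → oligo(dT) RT → PCR → 6-FAM primer extension → HpaI cut → CE. Positive direction vs DMSO.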

For test [12], the target named is Peroxisome proliferator-activated receptor gamma (Homo sapiens) (UniProt P37231). The test is described as follows: ATG_PPARg_TRANS: Attagene TRANS-FACTORIAL HepG2 Assay for human Peroxisome Proliferator-activated Receptor-gamma (PPARg) (AID 2283007; active = hit-call score of the fitted dose curve at least 0.9, where 1 is the maximum). The method, boiled down:
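HepG2 cells are transiently transfected with GAL4-UAS reporter units driven by chimeric NR-Gal4 fusions and dosed for 24 h. Reporter mRNA is quantified by RT-PCR, 6-FAM labelling, HpaI digestion and capillary electrophoresis. Induction is scored against DMSO.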

The target in test [13] is human RAR-related Orphan Receptor beta (RORb), RORB (gene 6096) (UniProt Q92753). Put plainly: ATG_RORb_TRANS: Attagene TRANS-FACTORIAL HepG2 Assay for human RAR-related Orphan Receptor beta (RORb) (AID 2283010; active = hit-call score of the fitted dose curve at least 0.9, where 1 is the maximum). The method, boiled down:
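HepG2, transient MRTU transfection (GAL4-UAS reporters, exogenous NR-Gal4 chimeras); 24 h compound exposure; total RNA → RT-PCR → 6-FAM primer extension → HpaI digest → CE fluorescence. Positive direction vs DMSO baseline.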

Test [14] concerns the target human RAR-related Orphan Receptor gamma (RORg), RORC (gene 6097) (UniProt P51449). The test is described as follows: ATG_RORg_TRANS: Attagene TRANS-FACTORIAL HepG2 Assay for human RAR-related Orphan Receptor gamma (RORg) (AID 2283011; active = hit-call score of the fitted dose curve at least 0.9, where 1 is the maximum). The gist of the method: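 Readout: reporter transcript induction (RT-PCR, fluorescent primer extension, capillary electrophoresis) after 24 h compound exposure of transiently transfected HepG2 cells carrying a RORg-Gal4 chimera and GAL4-UAS reporters; DMSO served as baseline, with increasing signal fitted.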

SMILES strings stand for the structures. Inconclusive results are not listed. Calls of active or inactive are those of the source. The calls were made as follows, unless noted: active = hit-call score of the fitted dose curve at least 0.9, where 1 is the maximum; inactive = score below 0.9.

Myc proto-oncogene protein (Homo sapiens), sequence (P01106 whole entry, looked up): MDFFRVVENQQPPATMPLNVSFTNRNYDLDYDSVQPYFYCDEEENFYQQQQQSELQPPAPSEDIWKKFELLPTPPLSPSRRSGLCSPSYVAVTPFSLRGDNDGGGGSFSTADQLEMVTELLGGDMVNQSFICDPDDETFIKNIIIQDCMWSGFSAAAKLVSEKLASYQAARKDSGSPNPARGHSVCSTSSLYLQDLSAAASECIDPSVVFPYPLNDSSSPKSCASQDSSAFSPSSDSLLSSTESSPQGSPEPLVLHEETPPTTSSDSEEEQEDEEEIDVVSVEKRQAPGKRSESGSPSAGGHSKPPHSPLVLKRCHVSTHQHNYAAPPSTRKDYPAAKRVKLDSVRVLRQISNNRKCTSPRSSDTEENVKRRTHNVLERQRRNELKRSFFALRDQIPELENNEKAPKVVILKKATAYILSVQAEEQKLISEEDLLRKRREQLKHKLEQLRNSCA
Retinoic acid receptor alpha (Homo sapiens), sequence (P10276 whole entry, looked up, the tested form may be a part): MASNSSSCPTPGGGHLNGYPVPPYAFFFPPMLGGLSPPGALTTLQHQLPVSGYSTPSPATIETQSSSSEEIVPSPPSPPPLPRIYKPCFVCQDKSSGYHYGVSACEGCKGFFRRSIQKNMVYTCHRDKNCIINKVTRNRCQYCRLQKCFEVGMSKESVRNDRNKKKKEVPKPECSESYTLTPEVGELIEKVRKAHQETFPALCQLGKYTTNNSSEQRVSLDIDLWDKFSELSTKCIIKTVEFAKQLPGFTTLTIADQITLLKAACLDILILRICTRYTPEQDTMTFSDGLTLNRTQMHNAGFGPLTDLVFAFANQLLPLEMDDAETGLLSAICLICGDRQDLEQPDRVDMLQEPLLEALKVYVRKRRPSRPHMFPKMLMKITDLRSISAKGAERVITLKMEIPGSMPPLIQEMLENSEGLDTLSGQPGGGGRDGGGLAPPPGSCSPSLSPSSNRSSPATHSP
human Peroxisome Proliferator-activated Receptor alpha (PPARa), PPARA (gene 5465), sequence (Q07869 whole entry, looked up, the tested form may be a part): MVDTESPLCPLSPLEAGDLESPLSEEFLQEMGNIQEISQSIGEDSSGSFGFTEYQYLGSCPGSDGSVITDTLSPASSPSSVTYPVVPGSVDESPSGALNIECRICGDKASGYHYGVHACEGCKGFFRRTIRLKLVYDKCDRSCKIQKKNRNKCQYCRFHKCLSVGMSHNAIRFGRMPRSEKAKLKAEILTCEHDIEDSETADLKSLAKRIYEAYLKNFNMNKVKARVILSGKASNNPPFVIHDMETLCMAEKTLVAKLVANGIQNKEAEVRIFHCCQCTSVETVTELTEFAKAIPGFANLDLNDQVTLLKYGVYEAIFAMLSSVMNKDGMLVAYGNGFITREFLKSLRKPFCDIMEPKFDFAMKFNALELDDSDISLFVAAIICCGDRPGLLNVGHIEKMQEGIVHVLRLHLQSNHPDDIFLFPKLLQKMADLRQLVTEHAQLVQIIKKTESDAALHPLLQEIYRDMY
human RAR-related Orphan Receptor beta (RORb), RORB (gene 6096), sequence (Q92753 whole entry, looked up, the tested form may be a part): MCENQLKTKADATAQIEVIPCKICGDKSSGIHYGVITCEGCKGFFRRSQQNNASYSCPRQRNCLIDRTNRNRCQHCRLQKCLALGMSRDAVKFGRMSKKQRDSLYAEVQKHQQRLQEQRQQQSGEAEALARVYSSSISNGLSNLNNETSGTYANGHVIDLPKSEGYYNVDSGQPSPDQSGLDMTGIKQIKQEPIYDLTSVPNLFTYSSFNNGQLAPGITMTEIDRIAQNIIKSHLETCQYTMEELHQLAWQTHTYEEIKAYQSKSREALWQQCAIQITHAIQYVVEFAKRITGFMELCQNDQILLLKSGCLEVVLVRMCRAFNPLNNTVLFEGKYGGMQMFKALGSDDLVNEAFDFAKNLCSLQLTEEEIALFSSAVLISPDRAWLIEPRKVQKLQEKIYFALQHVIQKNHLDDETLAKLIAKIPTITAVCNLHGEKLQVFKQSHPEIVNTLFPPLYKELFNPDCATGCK
human Peroxisome Proliferator-activated Receptor delta (PPARd), PPARD (gene 5467), sequence (Q03181 whole entry, looked up, the tested form may be a part): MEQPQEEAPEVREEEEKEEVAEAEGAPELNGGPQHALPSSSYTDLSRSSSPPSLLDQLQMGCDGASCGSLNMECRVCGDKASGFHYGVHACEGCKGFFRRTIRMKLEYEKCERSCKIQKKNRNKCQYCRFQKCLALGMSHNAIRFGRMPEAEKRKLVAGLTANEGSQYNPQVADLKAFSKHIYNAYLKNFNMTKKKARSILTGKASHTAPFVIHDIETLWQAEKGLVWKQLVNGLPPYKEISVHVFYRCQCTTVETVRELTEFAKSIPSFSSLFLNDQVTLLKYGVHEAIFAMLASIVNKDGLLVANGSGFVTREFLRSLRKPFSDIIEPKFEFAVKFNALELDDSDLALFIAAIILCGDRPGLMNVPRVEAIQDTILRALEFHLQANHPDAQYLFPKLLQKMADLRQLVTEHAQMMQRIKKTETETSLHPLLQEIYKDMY
Peroxisome proliferator-activated receptor gamma (Homo sapiens), sequence (P37231 whole entry, looked up, the tested form may be a part): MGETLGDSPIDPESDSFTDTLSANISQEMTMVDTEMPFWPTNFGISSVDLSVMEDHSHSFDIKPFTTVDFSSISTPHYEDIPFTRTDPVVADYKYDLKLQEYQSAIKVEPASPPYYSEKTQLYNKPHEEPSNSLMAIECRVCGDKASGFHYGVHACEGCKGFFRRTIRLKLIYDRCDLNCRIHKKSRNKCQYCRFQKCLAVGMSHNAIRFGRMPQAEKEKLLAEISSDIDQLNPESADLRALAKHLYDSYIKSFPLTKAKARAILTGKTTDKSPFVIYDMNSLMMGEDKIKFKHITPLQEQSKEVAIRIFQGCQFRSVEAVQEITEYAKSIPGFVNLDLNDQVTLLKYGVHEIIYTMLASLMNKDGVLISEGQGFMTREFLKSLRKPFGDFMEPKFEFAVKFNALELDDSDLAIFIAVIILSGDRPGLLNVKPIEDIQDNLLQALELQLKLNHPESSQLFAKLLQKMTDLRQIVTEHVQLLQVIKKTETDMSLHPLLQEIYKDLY
human Retinoic Acid Receptor gamma (RARg), RARG (gene 5916), sequence (P13631 whole entry, looked up, the tested form may be a part): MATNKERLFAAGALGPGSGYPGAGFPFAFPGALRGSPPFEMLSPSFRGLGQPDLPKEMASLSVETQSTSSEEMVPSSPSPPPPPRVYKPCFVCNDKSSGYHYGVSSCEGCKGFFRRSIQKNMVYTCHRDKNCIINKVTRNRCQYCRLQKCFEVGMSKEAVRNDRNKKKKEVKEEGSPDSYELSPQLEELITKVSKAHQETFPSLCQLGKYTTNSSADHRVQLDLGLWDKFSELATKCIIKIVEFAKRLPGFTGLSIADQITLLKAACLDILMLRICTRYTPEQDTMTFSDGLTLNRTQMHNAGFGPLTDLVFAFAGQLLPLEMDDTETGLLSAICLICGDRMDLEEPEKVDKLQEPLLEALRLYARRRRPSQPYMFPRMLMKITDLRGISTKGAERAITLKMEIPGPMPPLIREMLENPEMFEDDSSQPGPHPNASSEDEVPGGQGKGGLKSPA

Turning to `Cc1ccc(S(N)(=O)=O)cc1`, the compound was called inactive in [1], in test [2], in test [3], in [4], in [5] and in test [6]. Moreover, the result in [7], in test [8], in [9] and in [10] was inactive.
For orientation: AC50 means the concentration giving half of the maximal activity seen. As to `CCCCCCCCSCCO`, the compound was classed as inactive in [1], in test [2], in test [4], in test [5], in [6] and in test [11]. Besides, in [9], the compound was called inactive. For the same compound, the figures for the AC50 in test [3] and in [12] were 186 µM (active) and 33.8 µM (active), respectively.
In the case of `C[Si](C)(C)O[Si](C)(C)C`, the compound was classed as inactive in test [1], in test [2], in [3], in test [4], in test [5] and in [6]. Also, the outcome in [11], in test [8] and in [13] was inactive.
On to `Cc1cc(=O)oc2cc(N(C)C)ccc12`, for which the call in test [1], in [2], in test [3], in [5], in test [6] and in test [11] was inactive. The outcome in test [12] and in test [9] was inactive. Moreover, the AC50 in [4] was 57.4 µM (active).
Turning to `N#Cc1ccc(CC(=O)c2cccc(C(F)(F)F)c2)cc1`, the concentration at half-maximal activity (AC50) in [1] is 158 µM (active); in test [3], 13.5 µM (active); in test [12], 31.4 µM (active); in test [9] it was 5.99 µM (active). In addition, the outcome in test [2], in [4], in test [5], in [6], in [11] and in test [10] was inactive.
For the compound `CCCCCCCCCCCCCCN(CCO)CCO`, the compound was classed as inactive in test [1], in test [2], in test [4], in test [5], in test [6] and in [7]. The compound was called inactive in [8], in [9] and in [10]. In addition, in test [3], the AC50 was 11.1 µM (active).
As to `CCCCCCCCCCCCN1CCCCCC1=O`, the outcome in test [1], in [2], in test [4], in test [5], in [6] and in test [11] was inactive. Also, the compound was called inactive in test [12] and in test [10]. The AC50 was 10.9 µM (active) in test [3] and 1.93 µM (active) in test [9].
As to `CC(C)CC(C)CC(O)CC(C)C` (stereo not given), the compound was classed as inactive in test [1], in test [2], in test [4], in test [5], in test [6] and in [8]. Further, the compound was called inactive in test [12], in test [10], in [13] and in test [14]. In addition, the AC50 in test [3] was 100 µM (active).
As to `CC1(C)COCN1`, the result in [1], in test [2], in [3], in test [4], in test [5] and in test [6] was inactive. For the same compound, the compound was called inactive in test [7], in [8] and in test [9].
On to `CCOC(=O)[C@@H](C)Oc1ccc(Oc2nc3ccc(Cl)cc3o2)cc1`, for which the call in [1], in test [2], in [4], in test [5], in [6] and in test [11] was inactive. In test [9], the compound was classed as inactive. The results for the half-maximal activity concentration (AC50) in [3] and in [12] were 39.9 µM (active) and 39.2 µM (active), respectively.
For the compound `FC(F)(F)COCC(F)(F)F`, the result in test [1], in test [2], in [3], in test [4], in test [5] and in test [6] was inactive. Besides, the call in test [8], in [12], in [9] and in [13] was inactive.
Take `Cc1cccc(Nc2ccccc2)c1`: the compound was classed as inactive in test [1], in test [2], in [4], in test [5], in [6] and in test [11]. The result in test [9] was inactive. The concentration at half-maximal activity (AC50) in test [3] is 70.6 µM (active); in test [12], 85.4 µM (active).

The record behind these values is PubChem BioAssay (EPA / NIEHS).
